Assay [1] is described as follows: qHTS drug screen for cell cycle checkpoint inhibitors in PARPi-resistant BRCA-mutant ovarian cancer cell lines. (AID 1963452; calls by dose curve). To be noted: PEO1/OlaR viability, CellTiter-Glo luminescence, 96 h, stronger effect = lower value. The gist of the method: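 PEO1, PEO4 and PEO1/OlaR ovarian cancer cells, 600 per well, exposed 96 h at 37C to a dilution series. Viability read by CellTiter-Glo luminescence, normalized to DMSO and empty wells; activity summarized as Z-AUC.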
Background: Quantitative high-throughput screening tests each substance at several concentrations.

The nature of assay [2]: qHTS for identification of novel therapeutic agents for treatment of microphthalmiaassociated transcription factor (MiT) renal cell carcinoma (RCC) (AID 1963991; calls by dose curve; note: potency is the fitted concentration of half-maximal effect). To be noted: CellTiter-Glo, 48 h; for z-score: stronger effect = lower value. The gist of the method: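 Viability of three TFE3-fusion renal carcinoma lines measured by CellTiter-Glo after 48 h treatment with each of 1912 compounds at 11 concentrations. Responses scaled between DMSO (100%) and empty wells (0%) before curve fitting.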

Assay [3] in a line: qHTS profiling for inhibitors of Plasmodium falciparum proliferation (AID 504749).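 For activity, negative = inhibition: 0% = DMSO vehicle and full inhibition = artemisinin control.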 Note: nearly all actives have a fitted effect of over 60% in size. Note: potency is the fitted concentration of half-maximal effect. To be noted: P. falciparum in erythrocytes, SYBR Green DNA, 72 h, at 28.7 µM (top of the series). A digest of the protocol:
(§1)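 Fluorescence of SYBR Green-bound parasite DNA, read at 485/535 nm, served as the growth measure. Infected erythrocytes were cultured with compound 72 h; artemisinin (0.29 uM) and DMSO wells defined the normalization range.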

A further assay has as its system 3D7. The description is as above. To be noted: P. falciparum in erythrocytes, SYBR Green DNA, 72 h; series mostly up to 28.7 µM. The gist of the method: as §1
For another assay, the system named is 7G8. The description is as above. To be noted: P. falciparum in erythrocytes, SYBR Green DNA, 72 h; series mostly up to 28.7 µM. A digest of the protocol: as §1
The subject of the next assay is AA1029. Described as above. To be noted: P. falciparum in erythrocytes, SYBR Green DNA, 72 h; series mostly up to 28.7 µM. A digest of the protocol:
as §1

The next assay deals with AS120. The assay is described as above. As to conditions: P. falciparum in erythrocytes, SYBR Green DNA, 72 h; series mostly up to 28.7 µM. A digest of the protocol:
as §1

Another assay deals with ATS189. The assay is described as above. To be noted: P. falciparum in erythrocytes, SYBR Green DNA, 72 h; series mostly up to 28.7 µM. A digest of the protocol: as §1
In a further assay the test system is ATS95. Described as above. As to conditions: P. falciparum in erythrocytes, SYBR Green DNA, 72 h; series mostly up to 28.7 µM. A digest of the protocol:
as §1

The test system of the next assay is C2A. The assay is described as above. As to conditions: P. falciparum in erythrocytes, SYBR Green DNA, 72 h; series mostly up to 28.7 µM. The gist of the method:
as §1

The test system of another assay is CP185. The assay is described as above. To be noted: P. falciparum in erythrocytes, SYBR Green DNA, 72 h; series mostly up to 28.7 µM. The gist of the method:
as §1

The test system of another assay is CP191. The assay is described as above. To be noted: P. falciparum in erythrocytes, SYBR Green DNA, 72 h; series mostly up to 28.7 µM. The gist of the method: as §1
Another assay concerns CP192. Described as above. As to conditions: P. falciparum in erythrocytes, SYBR Green DNA, 72 h; series mostly up to 28.7 µM. The gist of the method: as §1
[4] abbreviates: measured here: PEO1 parental Z-AUC.
The mark [5] stands for this setting: TFE3-RCC UOK109 viability, measured here: UOK109 Z-AUC.
The mark [6] stands for this setting: TFE3-RCC viability, measured here: UOK124 Z-AUC.
The mark [7] stands for this setting: TFE3-RCC viability, measured here: UOK145 Z-AUC.

The structures appear in SMILES notation. “And” between values parts separate entries of the source, which are not always exact repeats. Identical values can stand only once. Results filed as inconclusive are left out. The source made the active and inactive calls. Unless noted, calls come from the whole dose curve; as a rule, active = well fitted inhibition curve with a large enough effect; inconclusive = small, poorly fitted or top-dose-only effect; inactive = flat fitted curve, though single readings scatter.

Regarding `C[C@]12CCC(=O)C=C1CC[C@@H]1[C@@H]2[C@@H](O)C[C@@]2(C)[C@H]1CC[C@]2(O)C(=O)CO`, the Z-AUC in [1] was 0.00041 (inactive); in assay [1] (setting [4]), 0.66; in [1] (measured here: PEO4 Z-AUC), -0.19.
Turning to `NS(=O)(=O)c1cc2c(cc1Cl)NC=NS2(=O)=O`, the Z-AUC in [1] was 0.885 (inactive); in assay [1] (setting [4]), 1.02; in assay [1] (measured here: PEO4 Z-AUC), 0.779. The z-score in [2] (setting [5]) was determined as 0.178; in [2] (setting [6]), 0.944; in assay [2] (setting [7]), 0.209. The activity, negative = inhibition in assay [3] (parasite line A) is 7.83% (inactive); in [3] (parasite line B), 11% (inactive). In addition, the Potency result with 3D7, in the assay on 7G8, with AA1029, in the assay with AS120, with ATS189 and in the assay on ATS95 was “inactive” in each case. Moreover, the Potency entry in the assay on C2A, in the assay on CP185, in the assay with CP191 and in the assay on CP192 was “inactive” each time.
Regarding `O=C(C1CC1)N1CC[C@@H](Cn2c(-c3ccc(-c4ccc5occc5c4)cc3)nc3cnccc32)C1`, the Z-AUC was 0.419 (inactive) in assay [1], 0.824 in assay [1] (setting [4]) and 0.902 in assay [1] (measured here: PEO4 Z-AUC). Also, the z-score was found to be 0.57 in [2] (setting [5]), 0.377 in assay [2] (setting [6]) and 0.609 in assay [2] (setting [7]).
Regarding `CCCc1nn(C)c2c(=O)[nH]c(-c3cc(S(=O)(=O)N4CCN(C)CC4)ccc3OCC)nc12`, the Z-AUC was 1.57 (inactive) in assay [1], 1.2 in [1] (setting [4]) and 0.991 in [1] (measured here: PEO4 Z-AUC). Further, the activity, negative = inhibition in assay [3] (parasite line A) was 8.82% (inactive); in assay [3] (parasite line B), 0.131% (inactive). For the same compound, the Potency result in the assay with 3D7, in the assay with AA1029, in the assay with AS120, with ATS189, in the assay on ATS95 and in the assay on C2A was “inactive” each time. Also, the Potency entry in the assay on CP185, in the assay on CP191 and with CP192 was “inactive” each time. Further, the Potency with 7G8 was 11.2 µM (active).
Take `OCCn1cc(-c2cnc3nnn(Cc4ccc5ncccc5c4)c3n2)cn1`: the values for the Z-AUC in assay [1], in assay [1] (setting [4]) and in assay [1] (measured here: PEO4 Z-AUC) were -0.182 (inactive), 0.0266 and 0.506, respectively. Moreover, the z-score is 0.421 in [2] (setting [5]), 0.338 in assay [2] (setting [6]) and 0.859 in assay [2] (setting [7]).
For `NC(=O)c1ccc(I)c([N+](=O)[O-])c1`, the Z-AUC in assay [1] was 1.56 (inactive); in assay [1] (setting [4]), 1.77; in [1] (measured here: PEO4 Z-AUC) it was 1.61. Also, the z-score in [2] (setting [5]) was 0.172; in assay [2] (setting [6]), 0.616; in assay [2] (setting [7]) it was -0.107.
In the case of `CC(C)(C)NCC(O)c1ccc(O)c(CO)c1` (stereo not given), the Z-AUC in [1] was 0.197 (inactive); in assay [1] (setting [4]), 0.915; in [1] (measured here: PEO4 Z-AUC), 0.881. Also, the z-score was 0.712 in [2] (setting [5]), 0.591 in assay [2] (setting [6]) and 2.94 in assay [2] (setting [7]).
Turning to `C#Cc1cccc(Nc2ncnc3cc(OCCOC)c(OCCOC)cc23)c1`, the values for the Z-AUC in assay [1], in [1] (setting [4]) and in assay [1] (measured here: PEO4 Z-AUC) were -0.425 (inactive), -1.02 and -0.978, respectively. Further, the Potency in assay [2] (TFE3-RCC UOK109 viability, active = Z-AUC below -0.8 in all three lines) is 0.0526 µM (active); with 3D7, 8.91 µM (active); with 7G8, 11.2 µM (active); in the assay with AA1029, 8.91 µM (active); in the assay on AS120, 11.2 µM (active). The z-score was -2.56 in assay [2] (setting [5]), -1.06 in [2] (setting [6]) and -1.55 in [2] (setting [7]). Moreover, the Potency result in the assay with CP185 and in the assay on CP192 was “inactive” throughout.
Turning to `Cc1cnc(NC(=O)C2=C(O)c3ccccc3S(=O)(=O)N2C)s1`, the Z-AUC in [1] was 0.682 (inactive) and 1.14 (inactive) and 0.871 (inactive); in assay [1] (setting [4]) it was 0.615 and 0.579 and 0.604; in assay [1] (measured here: PEO4 Z-AUC), 0.593 and 0.643 and 0.888. The z-score was found to be 0.549 in assay [2] (setting [5]), 0.223 in assay [2] (setting [6]) and 0.231 in assay [2] (setting [7]).
For `CCC(C)N(C)C(=O)c1cc2ccccc2c(-c2ccccc2Cl)n1` (stereo not given), the Z-AUC in [1] is -0.72 (inactive); in assay [1] (setting [4]) it was -0.771; in assay [1] (measured here: PEO4 Z-AUC) it was -0.805. For the same compound, the z-score in assay [2] (setting [5]) was 0.652; in assay [2] (setting [6]), 0.425; in assay [2] (setting [7]), -0.135.
Regarding `NCCc1ccc(O)c(O)c1`, the Z-AUC is 0.293 (inactive) in [1], 0.902 in assay [1] (setting [4]) and 0.891 in [1] (measured here: PEO4 Z-AUC). Moreover, the z-score was 0.759 in [2] (setting [5]), 0.079 in assay [2] (setting [6]) and 0.506 in assay [2] (setting [7]). Moreover, the values for the activity, negative = inhibition in assay [3] (parasite line A) and in assay [3] (parasite line B) were -7.96% (inactive) and 1.48% (inactive), respectively. For the same compound, the Potency result in the assay with 3D7, in the assay with 7G8, in the assay with AA1029, in the assay with AS120, with ATS189 and with C2A was “inactive” in each case. The Potency entry with CP185, in the assay on CP191 and with CP192 was “inactive” throughout.
On to `CC(C[N+](C)(C)C)OC(N)=O` (stereo not given), for which the figures for the Z-AUC in assay [1], in assay [1] (setting [4]) and in [1] (measured here: PEO4 Z-AUC) were 1.18 (inactive), 1.37 and 1.64, respectively. Also, the z-score in [2] (setting [5]) amounted to 0.592; in assay [2] (setting [6]), 0.666; in assay [2] (setting [7]), 0.688. Also, the activity, negative = inhibition in assay [3] (parasite line A) is 8.36% (inactive); in assay [3] (parasite line B), 9.26% (inactive). The Potency result in the assay on 3D7, in the assay on 7G8, in the assay on AA1029, with AS120, in the assay with ATS189 and with ATS95 was “inactive” each time. The Potency entry with C2A, with CP185, in the assay on CP191 and in the assay with CP192 was “inactive” throughout.

Values taken from PubChem BioAssay (NCATS).
